Assay outcomes: PubChem, several laboratories
The list is not random: actives were taken first. Their share in the collection is about 9.3%.
M1 ag: M1 muscarinic receptor agonism. CHO-M1 cells, Fluo-4 calcium fluorescence, agonist mode; hits give high values. B-score at 10 µM. 64,000 compounds, 3% hits;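 active = fluorescence rise, raw or as B-score row- and column-corrected plate score, outside the 99.7% band of its plate's samples, either direction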
NADH enzymes: inhibition of NAD/NADH coupling enzymes, library profiling; IC50, µM (doses to about 10 µM), for the others: at the top dose inhibition; AID 774; 65,000 compounds, 0.02% hits; coupled PK/LDH NADH assays, four targets;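 active = single-dose screening hits from any of four coupled enzyme assays that gave an IC50 when retested across doses; inconclusive = no clear call, values can overlap the other calls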;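 note: the DPM-DC format reads NADH fluorescence rather than 340 nm absorbance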
Fluor 339 460: intrinsic fluorescence of library compounds, ex339/em460 – biochemical, MLSMR library, data from DPM-DC assay, artefact control, profiling panel. fluorescence fold increase at 10 µM. 65,000 compounds, 5.5% hits. compound autofluorescence, ex339/em460 nm, NADH buffer; hits give high values; 1 = no-compound wells, NADH background;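 active = at 10 µM, mean starting fluorescence two-fold or more over control wells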;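 note: signal is the first read of a kinetic run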
M1 antagonist: M1 muscarinic receptor (rat) antagonism. P08482. CHO-M1 cells, Fluo-4 calcium, ACh EC80 antagonist mode; hits give low values. B-score at 10 µM. 64,000 compounds, 3.4% hits;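 active = calcium fluorescence response, raw or row-and-column corrected B-score, differing from the plate sample mean either way at a set confidence level, mostly lower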
Target sequence (P08482 whole entry, looked up): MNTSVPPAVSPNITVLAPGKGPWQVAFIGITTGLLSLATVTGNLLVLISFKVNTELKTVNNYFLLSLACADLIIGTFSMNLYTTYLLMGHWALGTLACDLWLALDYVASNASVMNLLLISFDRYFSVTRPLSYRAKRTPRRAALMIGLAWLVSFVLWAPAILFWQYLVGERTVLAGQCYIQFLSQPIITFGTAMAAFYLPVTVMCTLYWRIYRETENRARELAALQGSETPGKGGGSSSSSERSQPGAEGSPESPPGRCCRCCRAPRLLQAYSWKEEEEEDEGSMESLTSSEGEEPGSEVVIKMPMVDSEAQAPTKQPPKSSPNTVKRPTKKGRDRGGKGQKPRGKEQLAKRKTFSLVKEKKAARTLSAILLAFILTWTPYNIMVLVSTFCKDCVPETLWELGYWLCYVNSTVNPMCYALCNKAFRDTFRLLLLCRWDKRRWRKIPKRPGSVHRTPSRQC
Abs 340nm: absorbance at 340 nm. fold change at 10 µM. compound absorbance at 340 nm, fold over control. 65,000 tested, under 10 active. AID 708;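 active = at 10 µM dose, initial 340 nm absorbance at least 2 fold that of control wells; inactive = change under 2 fold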;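 note: initial absorbance extrapolated from kinetic A340 decline of NADH oxidation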
Htt clearance: compounds clearing mutant huntingtin protein. HeLa Exon1htt(103Q)mCFP, aggregate imaging; zero = plate's median compound well. inhibition, % at 1.5 µM. 47,000 compounds, 0.42% hits. AID 853;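 active = inhibition of aggregate fluorescence above about 70%, also judged a hit by eye on the cell image, limit read from the data, passing the limit was not always enough; inconclusive = no rule stated for this call; inactive = not judged a hit on image review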;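 note: cells exposed to compound for three days before fixation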
An asterisk follows results filed as active; ? = inconclusive; · = no result shown.

SMILES	M1 ag	NADH enzymes	Fluor 339 460	M1 antagonist	Abs 340nm	Htt clearance
CC(C(=O)NCC1CCCO1)N(C(=O)c1snc(C(N)=O)c1N)c1ccccc1 (configuration not stated)	1.3	12%	3.1*	0.5	1.1	·
CCOC(=O)N1CCN(S(=O)(=O)c2ccc3c(c2)SCC(=O)N3)CC1	-0.29	7%	1.1	-1.3	0.98	-23
O=C(CCn1nnc2ccccc21)N1CCC(O)(c2cccc(F)c2)CC1	0.54	2%	1.1	1.2	1.1	·
C=CCOC(=O)C1=C(C)NC(SCC(=O)Nc2ccc(C)c(Cl)c2)=C(C#N)C1c1ccco1 (configuration not stated)	-1.3	4%	2.3*	0.33	1.1	51
CCOC(=O)c1oc2ccccc2c1NC(=O)c1cccc(OC)c1OC	0.61	3%	1.2	-0.041	0.99	42
COC(=O)c1ccc(Nc2ncnc3c2cnn3-c2cccc(C)c2)cc1	-0.28	4%	2.1*	0.055	1.1	·
COc1ccc(C(F)(F)F)cc1NC(=O)c1nc2nc(C)cc(C(F)F)n2n1	-0.015	3%	3*	0.0012	1	-5
CCN(CC)CC(=O)n1c2c(c3ccccc31)CCCC2	0.8	7%	1.1	0.00065	1	·
Nc1nc(SCC(=O)NCc2ccco2)[nH]c(=O)c1-c1ccccc1	0.076	4%	1.1	-0.067	1	-8
O=C(Nc1ccc2oc(-c3ccccc3Cl)nc2c1)c1ncn[nH]1	-0.36	6%	2.1*	-0.98	1.1	·
O=C(C1CCN(S(=O)(=O)N2CCOCC2)CC1)N1CCN(c2ccccc2)CC1	-0.02	2%	1.1	-0.22	1	-43
O=C(Nc1ccc(Cl)cc1)c1cc2nc(-c3ccco3)cc(C(F)(F)F)n2n1	0.48	9%	2.5*	-0.52	1.1	·
CCCOc1ccc2c3c(c(=O)oc2c1)CCCC3	0.22	6%	3.8*	-0.33	1.1	44
COc1cccc(OC)c1-c1nn2c(-c3cc(-c4ccccc4)n[nH]3)nnc2s1	-0.16	46µM*	1.4	0.31	1.1	·
O=C(CSc1nnnn1-c1cccc2c1CCCC2)N1CCCC1	·	·	·	·	·	-28
CCCCN(C(=O)Cn1nnc2ccccc21)C(C(=O)NCCOC)c1cccs1 (configuration not stated)	·	·	·	·	·	74*
CCCc1cc(-n2ccnc2C)n2c(nc3ccccc32)c1C#N	0.42	3%	1.5	0.28	1.1	·
COc1ccc2nc3oc(C(=O)N4CCN(c5cccc(Cl)c5)CC4)cc3cc2c1	0.89	3%	1.4	-0.34	1	-38
CCCCCNC(=O)CCCCn1c(=O)[nH]c2cc(OCC)c(OCC)cc2c1=O	-0.18	5%	2.1*	-0.038	1	-21
CCOc1ccc(CN2CCN(c3cc(C)nc4c5c(C)cc(C)nc5nn34)CC2)cc1	0.21	2%	3.1*	-3.1	1	-26
O=C(NCC1CCCO1)c1ccc2c(=O)n(CCc3ccccc3)c(=O)[nH]c2c1 (configuration not stated)	0.89	9%	1.4	-0.029	1.1	-13
Cc1ccc2cc(-c3noc(C4CCCO4)n3)c(=O)[nH]c2c1 (configuration not stated)	-1.7	0%	2.2*	0.82	1.1	·
C=CCn1c(SCC(=O)Nc2nnc(CC)s2)nnc1-c1ccco1	-0.012	8%	1.1	-0.019	0.99	·
COc1ccc2nc(NCc3ccccc3)[nH]c2c1	-0.13	6%	1.1	0.15	1	·
COc1ccc2nc3oc(C(=O)N4CCC(C(N)=O)CC4)cc3cc2c1	1.8	3%	5.1*	-0.64	1.1	·
SMILES	M1 ag	NADH enzymes	Fluor 339 460	M1 antagonist	Abs 340nm	Htt clearance
Cc1ccc(S(=O)(=O)c2c(N)n(/N=C/c3ccco3)c3nc4ccccc4nc23)cc1	-0.26	2%	3.2*	0.029	1.2	·
CCOc1ccccc1N=c1oc2cc(O)ccc2cc1C(=O)NCC1CCCO1 (configuration not stated)	·	·	·	·	·	-18
COCCCNC(=O)c1c(N)n(-c2ccc3c(c2)OCO3)c2nc3ccccc3nc12	-0.34	5%	2.7*	0.27	1.1	-10
COCC(=O)NCCSc1c(C)[nH]c2ccccc12	·	·	·	·	·	-26
Cc1cc(NS(=O)(=O)Cc2ccccc2)no1	0.034	8%	1	-0.46	0.99	-48
COc1ccc(S(=O)(=O)N2CCC(C(=O)Nc3cccc(Cl)c3)CC2)cc1OC	-0.77	4%	1.1	0.32	1	-18
CCNc1nc(OCCNS(=O)(=O)c2cc(C)ccc2C)nc(N(C)C)n1	-0.83	0%	1.1	1.8*	1	·
c1ccc(C2Nc3ccccc3-c3nc4ccccc4n32)nc1 (configuration not stated)	3.2	5%	2.3*	0.83	1.1	·
CCCSc1nc(SCC(=O)NCc2ccccc2)c2c3c(sc2n1)COC(C)(C)C3	·	·	·	·	·	-62
Cc1nn(Cc2ccccc2Cl)c(C)c1NC(=O)c1noc2c1CCCCC2	-0.84	5%	1.1	0.015	0.98	-20
Cc1ccc(C)c(N(CC(=O)N(C)C)S(C)(=O)=O)c1	1.5	2%	1.1	1.3*	1	44
O=C(CSc1nnc(-c2cccs2)n1Cc1ccco1)Nc1ccc2c(c1)OCO2	-1.1	4%	1.1	-0.064	1	-26
CCCCn1c2nc3ccccc3nc2c2c(=N)oc(C)nc21	3.9*	5%	2.2*	-0.2	1.1	·
CCC(=O)c1cc2c(cc1NC(=O)c1ccc(C)cc1)OCCO2	·	6%	3.1*	·	1.1	-3
COCCNC(=O)CSc1nc(-c2ccc(OC)c(OC)c2)cc(C(F)(F)F)n1	-0.88	7%	2.1*	0.2	1	32
COc1cccc(OCc2cc(C3Nc4ccccc4C(=O)N3Cc3ccco3)ccc2OC)c1 (configuration not stated)	·	·	·	·	·	17
N#CC1=C(N)NC(SCC(=O)O)=C(C#N)C12CCCC2	-0.81	13%	1.2	0.11	1	-27
COCCNc1cc(C)nc2c3c(C)cc(C)nc3nn12	-0.65	9%	3.8*	-0.067	1	-20
CCC1CC2(C)NC(=O)c3c(sc4c3CC(C)(C)OC4)N2C1=O (configuration not stated)	-0.33	4%	2.3*	0.026	1	·
Cc1ccc(NC(=O)CSc2nnc(-c3ccncc3)n2N)cc1C	0.86	6%	1.1	0.73	1.1	21
CC(C)C(=O)Nc1nnc(Cc2ccccc2)s1	-0.5	3%	1.1	0.76	1	·
CN1CCN(C(=O)CSc2nc(-c3cccs3)ccc2C#N)CC1	0.69	7%	2.3*	0.28	1.1	·
